Bioassay records as filed in PubChem BioAssay.
Compounds with a hit are over-represented: about 3.2% of the library has one in this group of screens.
Tau fluor cs = counter-screen for tau fibril formation inhibitors | tau K18 P301L Alexa594 fluorescence, heparin fibrillization | Potency, µM (highest dose often 57.7 µM), for inactives: at the highest dose activity change, negative = decrease | hit rate 0.93% among 280,000; note: potency is the fitted concentration of half-maximal effect; % is set by controls: 0 for no effect and ±100 for the full control effect; nearly all actives have a fitted effect of over 55% in size
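Human tau K18 P301L (15 uM unlabeled, 0.24 uM Alexa 594-labeled) in 100 mM sodium acetate pH 7 with 20 uM heparin, 6 hr at 37 C. ThT 30 uM added, 1 hr ambient; Alexa 594 FP and total fluorescence read at 555/632 nm.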
LMNA splice mod = LMNA splicing modulation; AID 1487; hit rate 0.01% among 200,000; Potency, µM (top dose mostly 46.1 µM), without a hit: at the top dose ratio change, negative = inhibition, hits mostly inhibitors; HeLa LMNA splicing GFP/RFP minigene ratio, 48 h; active = well fitted inhibition curve with a large enough effect in the signal ratio, with a control signal flat, not every such curve was filed as active; inconclusive = small, poorly fitted or top-dose-only effect, or effect the other way, or a change in a side signal; the % refers to the signal ratio; note: potency is the fitted concentration of half-maximal effect; % is set by controls: 0 for no effect and ±100 for the full control effect
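S3 HeLa cells stably expressing lamin A-EGFP splicing minigene plus DsRed2, 600 cells/well, 48 h compound exposure at 37C. Laser-scanning cytometry; analysed as GFP (500-530 nm)/RFP (575-640 nm) total intensity ratio; 0.5% DMSO vehicle.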
KDM4E inh = JMJD2E (human) inhibition; JMJD2E catalytic domain, FDH-coupled NADH fluorescence (FDH is formaldehyde dehydrogenase); Potency, µM (highest dose often 57.1 µM), inactives show top-dose activity change, negative = inhibition, most hits filed as inhibitors; hit rate 1.6% among 230,000; AID 2147; active = well fitted inhibition curve with a large enough effect, not every such curve was filed as active; inconclusive = small, poorly fitted or top-dose-only effect, or another doubt; inactive = no such curve, though single readings can be large or run the other way;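 note: potency is the fitted concentration of half-maximal effect; 0% = wells with enzyme and -100% = buffer wells without enzyme; nearly all actives have a fitted effect of over 50% in size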
Target sequence (B2RXH2 1-337 limits assumed): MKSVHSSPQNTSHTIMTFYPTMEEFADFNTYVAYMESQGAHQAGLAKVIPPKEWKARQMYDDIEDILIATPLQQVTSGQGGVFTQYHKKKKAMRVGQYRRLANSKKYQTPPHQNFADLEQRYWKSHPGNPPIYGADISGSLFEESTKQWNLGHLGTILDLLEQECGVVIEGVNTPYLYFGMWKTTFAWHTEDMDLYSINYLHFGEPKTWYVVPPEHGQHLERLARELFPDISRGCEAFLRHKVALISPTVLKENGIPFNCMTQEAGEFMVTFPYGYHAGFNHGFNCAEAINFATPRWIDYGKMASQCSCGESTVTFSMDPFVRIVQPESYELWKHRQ
Tau fibril ThT = inhibitors of human tau fibril formation, thioflavin T binding; P10636; recombinant tau K18 P301L, heparin-induced fibrillization, ThT fluorescence; Potency, µM (highest dose often 57.4 µM), without a hit: at the top dose activity, negative = inhibition, most hits filed as inhibitors; hit rate 2.1% among 270,000; AID 1460; note: potency is the fitted concentration of half-maximal effect; % is set by controls: 0 for no effect and ±100 for the full control effect; nearly all actives have a fitted effect of over 55% in size
Target sequence (P10636 561-689 P618L limits assumed): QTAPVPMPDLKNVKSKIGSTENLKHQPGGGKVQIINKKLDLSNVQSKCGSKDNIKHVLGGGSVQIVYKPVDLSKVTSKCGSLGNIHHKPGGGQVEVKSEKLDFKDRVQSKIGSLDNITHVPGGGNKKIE
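Fibril formation assay: tau K18 P301L at 15 uM with trace Alexa 594 label, heparin inducer 20 uM, pH 7 sodium acetate buffer, 37 C for 6 hr; endpoint ThT signal.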
CBFb-RUNX1 inh = CBF-beta/RUNX1 interaction disruption. Q01196+Q13951. 230,000 tested, under 10 active. AID 1477. AlphaScreen CBFb-His/RUNX1-biotin binding, biochemical. Potency, µM (highest dose often 59.8 µM), without a hit: at the highest dose activity, negative = inhibition, hits mostly inhibitors; note: % of control where 0% means no effect
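CBF-beta (His) and RUNX1 (biotin), 30 nM each; 20 min preassociation; + compound, 15 min; + beads 50 ng each (Ni, streptavidin), 90 min; RT; AlphaScreen read.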
Tau FP inhib = inhibitors of human tau fibril formation. Potency, µM (top dose mostly 57.7 µM), for the others: top-dose activity, negative = inhibition, usual class: inhibitors. K18 P301L tau heparin fibrillization, Alexa594 FP, 6 h. P10636. hit rate 0.39% among 280,000; note: potency is the fitted concentration of half-maximal effect; % is set by controls: 0 for no effect and ±100 for the full control effect; nearly all actives have a fitted effect of over 55% in size
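Human tau K18 […] P301L fragment, 15 uM unlabeled plus 0.24 uM Alexa 594-labeled tau (final), with compound and 20 uM heparin in 100 mM sodium acetate pH 7; 6 hr at 37 C, then Alexa 594 FP read.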
Numbers without * were called inactive; ? = inconclusive; nt = not tested or not shown; [ ] = dose if it differs, or a comment. Unless noted, calls come from the whole dose curve; as a rule, active = well fitted curve in the direction sought with a large enough effect; inconclusive = small, poorly fitted or top-dose-only effect, or another doubt; inactive = no such curve, though single readings can be large; an effect the other way counts as inactive or inconclusive.

SMILES	Tau fluor cs	LMNA splice mod	KDM4E inh	Tau fibril ThT	CBFb-RUNX1 inh	Tau FP inhib
COc1ccc(CNc2ccc3cn[nH]c3c2)c(OC)c1OC	?	16%	?	28µM*	-5%	?
COC(=O)/C(C#N)=C/c1c[nH]c2ccccc12	-19%	nt	-3%	-13%	-5%	-9%
COc1cccc(Nc2nc(-c3ccc(O)cc3)cs2)c1	14µM*[quencher]	?	-5%	11µM*	-10%	8%
CN(Cc1ccco1)c1nc(-c2cccc(C#N)c2)nc2ccccc12	-24%	19%	?	?	nt	?
Cc1cccc(Nc2cc(Cl)nc(SCC(=O)O)n2)c1C	-3%	nt	?	-4%	13%	3%
COc1ccc2ccccc2c1C1CC(=O)N2CN(C)CSC2=C1C#N (centres undefined)	-26%	3%	?	22µM*	-11%	22µM*
CC1=CC(c2ccccc2)n2nc(NS(=O)(=O)c3ccc(C)cc3)nc2N1 (centres undefined)	?	3%	10%	11µM*	17%	?
NCCCCCc1nnc(SCc2ccc(F)cc2)o1	-11%	nt	nt	-8%	nt	-3%
O=C1C=C(Nc2ccc(O)cc2)C(=O)c2ccccc21	16µM*[quencher]	nt	3%	13µM*	?	?
Cn1nc(C(C)(C)C)cc1NC(=O)Nc1cc(Cl)cc(Cl)c1	7.1µM*[quencher]	?	-4%	-9%	16%	25µM*
O=c1ccc2ccccc2[nH]1	nt	nt	nt	nt	20%	nt
Cc1ccc(-c2nc3nc(C)cc(N4CCN(c5cccc(C)c5)C(C)C4)n3n2)cc1 (centres undefined)	-15%	nt	nt	?	nt	4%
COc1cccc(NC(=O)Cn2c(=O)n(Cc3ccc4c(c3)OCO4)c(=O)c3oc4ccccc4c32)c1	?	nt	nt	?	nt	28µM*
COc1ccc(OC)c(CNC(=O)c2ccc3c(c2)c(C)c(C)n3Cc2ccc(Cl)cc2)c1	-14%	nt	nt	2%	nt	8%
CCOc1cc(CNc2ccc(N(C)C)cc2)cc(Br)c1OCC(=O)NC(C)(C)C	?	?	?	7.9µM*	-18%	16µM*
COc1ccc(C(=O)Oc2ccc(C3NC(=O)c4c(sc5c4CCN(C)C5)N3)cc2OC)cc1 (centres undefined)	-27%	nt	nt	4µM*	nt	?
Oc1cccc(/C=N/Nc2cc(N3CCCC3)nc(N3CCCC3)n2)c1	16µM*[quencher]	?	-24%	?	-21%	-1%
CCN1CCN(c2cc(C)c3cc(NC(=O)/C=C/c4ccc(OCCC(C)C)cc4)ccc3n2)CC1	?	nt	nt	7.1µM*	nt	5%
CC(=O)c1cc(NC(=O)c2ccc(C)cc2)c(=O)oc1/C=C/N(C)C	-22%	-9%	0%	?	3%	11%
Cc1ccc(C(=O)ONc2ccc(N=NC(=O)c3ccccc3O)cc2)cc1	?	10%	?	2.2µM*	0%	-3%
CC(=O)Cn1ncc(Br)c(Br)c1=O	-9%	nt	-2%	?	4%	?
CN(C)c1cccc(C(=O)N2CCC(c3c[nH]c4ccccc34)(c3c[nH]c4ccccc34)CC2)c1	?	nt	nt	2%	nt	8%
Nc1ncc(N=Nc2cc(C(=O)O)ccc2Cl)s1	-28%	nt	25µM*	14µM*	?	?
COc1cccc(/C=N/NC(=O)CNC(=O)c2ccc3c(c2)OCCO3)c1O	-16%	?	-3%	?	-1%	0%
Cc1ccc(S(=O)(=O)c2nc(-c3cccs3)oc2SCc2ccc(F)cc2)cc1	?	nt	nt	-6%	nt	-11%
SMILES	Tau fluor cs	LMNA splice mod	KDM4E inh	Tau fibril ThT	CBFb-RUNX1 inh	Tau FP inhib
Cc1[nH][nH]c(=O)c1C(c1c(C)[nH][nH]c1=O)c1cn(Cc2ccccc2Cl)c2ccccc12	-18%	?	?	11µM*	-25%	?
O=C(Nc1ccc(Br)c(C(F)(F)F)c1)c1ccccc1	?	?	-4%	-18%	19%	?
CC(C)=CCc1c(O)ccc(C(=O)Cc2ccccc2)c1O	?	?	-2%	-17%	12%	14µM*
COc1ccc(Nc2cc(C)c3cc(NC(=O)Cc4ccc(Cl)cc4)ccc3n2)cc1	5µM*[quencher]	-12%[46 µM]	nt	11µM*	nt	-13%
COC(=O)c1ccccc1NC(=O)N1CCC(n2c(C)nc3cccnc32)CC1	4%	2%[46 µM]	nt	8%	nt	2%
CC1=C(c2ccc(C(C)C)cc2)S(=O)(=O)N=C1N1CCN(c2ccccc2F)CC1	8%	nt	nt	6%	nt	?
O=C(COc1ccc(Cl)cc1)OCc1cc(=O)n2nc(C3CCCCC3)sc2n1	-10%	3%[46 µM]	nt	?	nt	-2%
Cc1nn(C)c(C)c1S(=O)(=O)N(CC(=O)Nc1ccc(F)cc1F)c1ccc(C(C)C)cc1	-17%	nt	nt	-6%	nt	8%
CCN1/C(=C/c2ccc3ccccc3[n+]2CC)C=Cc2ccccc21	12%	?	3%	3.2µM*	?	-14%
CCCCC(CCC(=O)O)(C(=O)OCC)c1csc(Nc2ccc(C)cc2)n1 (centres undefined)	-7%	6%[46 µM]	?	-7%	-2%	-2%
O=C(NN1C(=O)CSC1=S)C(=O)NN1C(=O)CSC1=S	-4%	-10%[9.22 µM]	8.9µM*	?	nt	-8%
CCCN(CCC)C(=O)c1c[nH]c2ccc(S(=O)(=O)N(C)c3ccc(OCC)cc3)cc2c1=O	-21%	14%[46 µM]	nt	-4%	nt	-9%
Oc1ccc2c(c1)C1CCCC1(N1CCOCC1)O2 (centres undefined)	-26%	25%	16µM*	?	-28%	?
Cc1ccc(N(C)S(=O)(=O)c2ccc3[nH]c4c(c3c2)CCCC4)cc1	14µM*[quencher]	?	nt	-5%	nt	5%
COc1ccc(C(=O)c2cc([N+](=O)[O-])ccc2N2CCN(C)CC2)cc1	-13%	-8%[46 µM]	1µM*	-3%	-7%	-13%
O=C(c1ccc2c(c1)N(Cc1ccc(Cl)cc1)C(=O)c1ccccc1S2(=O)=O)N1CCOCC1	-19%	nt	nt	0%	nt	-10%
COc1cc(C2C(C#N)=C(C)NC3=C2C(=O)c2ccccc23)cc(OC)c1OC (centres undefined)	-30%	?	-21%	?	6%	-4%
CN(C)/C=C1/C=C(c2ccccc2)OC1=O	-23%	8%	?	40µM*	1%	?
